# From PubChem BioAssay (NCATS)
# Records with an inconclusive call do not appear. Entries that show only a call come without a potency. Calls of active or inactive are those of the source. Unless noted, calls follow the shape of the dose curve; as a rule, active = well fitted curve in the direction sought with a large enough effect; inconclusive = small, poorly fitted or top-dose-only effect, or another doubt; inactive = no such curve, though single readings can be large; an effect the other way counts as inactive or inconclusive.
# Legend:
# [1] = target: Cytochrome P450 2D6 (Homo sapiens) (UniProt P10635); experiment: Cytochrome P450 family 2 subfamily D member 6 (CYP2D6) small molecule antagonists: luciferase biochemical (cell-free) qHTS assay (AID 1645840; active = well fitted curve in the direction sought with a large enough effect in the repeat runs; an effect the other way counts as inactive or inconclusive; also: nearly all actives have a fitted effect of over 55% in size; also: potency is read from the fitted curve at half-maximal effect)
# Sequence of Cytochrome P450 2D6 (Homo sapiens) (P10635 whole entry, looked up): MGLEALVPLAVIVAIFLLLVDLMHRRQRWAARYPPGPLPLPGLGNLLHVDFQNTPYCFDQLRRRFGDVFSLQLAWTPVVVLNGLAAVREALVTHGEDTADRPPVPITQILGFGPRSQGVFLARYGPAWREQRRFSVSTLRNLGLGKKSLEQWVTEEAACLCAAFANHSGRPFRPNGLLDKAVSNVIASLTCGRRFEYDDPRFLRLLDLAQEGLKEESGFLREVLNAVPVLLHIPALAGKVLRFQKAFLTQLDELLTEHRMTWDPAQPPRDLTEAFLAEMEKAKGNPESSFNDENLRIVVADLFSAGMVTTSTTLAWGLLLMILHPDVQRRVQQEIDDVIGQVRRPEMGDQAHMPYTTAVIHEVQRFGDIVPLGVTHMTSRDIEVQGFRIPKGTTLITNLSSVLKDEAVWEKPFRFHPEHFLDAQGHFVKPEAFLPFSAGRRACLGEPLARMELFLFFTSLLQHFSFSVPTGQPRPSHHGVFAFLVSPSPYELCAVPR
# In short: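 P450-Glo CYP2D6 system: proluciferin substrate converted by enzyme to luciferin, read by luminescence proportional to activity. Enzyme-substrate mix with compound 10 min at room temperature, then NADPH regeneration 1 h before detection reagent.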
# [2] = HepG2 viability counterscreen (readout 2: ATP content) against the NCATS DSHEA and TCM libraries (AID 1794840);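 also: HepG2 cells exposed to substances for about 24 h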
# In short: (§1)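 Readout 1: cellular protease activity, GF-AFC substrate (25 uM final, 30 min, fluorescence 380/510 nm). Readout 2: ATP content by CellTiter-Glo luminescence after 30 min at RT. Both follow ~24 h exposure of HepG2 cells (1,000/well) to substances.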
# [3] = HepG2 viability counterscreen (readout 1: protease activity) against the NCATS DSHEA and TCM libraries (AID 1794841);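 also: cells exposed to compounds for about 24 h before the protease read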
# In short: as §1
# [4] = target: Glutathione peroxidase 1 (Homo sapiens) (UniProt P07203); experiment: Primary qHTS Assay for Inhibitors of Recombinant Selenoprotein Glutathione Peroxidase 1 (GPX1) (AID 1845191); also: nearly all actives have a fitted effect of over 65% in size
# Sequence of Glutathione peroxidase 1 (Homo sapiens) (P07203 whole entry, looked up): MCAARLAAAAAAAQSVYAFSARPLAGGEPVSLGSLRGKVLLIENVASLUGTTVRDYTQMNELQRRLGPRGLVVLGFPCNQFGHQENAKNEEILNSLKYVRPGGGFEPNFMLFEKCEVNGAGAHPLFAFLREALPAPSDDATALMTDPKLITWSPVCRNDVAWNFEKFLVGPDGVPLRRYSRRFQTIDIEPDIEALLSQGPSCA
# In short: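 NADPH consumption tracked by fluorescence at 340/450 nm between t=0 and t=15 min, room temperature. Final mix: 10 nM GPX1, 100 nM glutathione reductase, 1 mM GSH, 0.5 mM NADPH, 0.5 mM cumene hydroperoxide, 0.01% BSA; 30 min compound–enzyme preincubation.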
# [5] = target: Phospholipid hydroperoxide glutathione peroxidase GPX4 (Homo sapiens) (UniProt P36969); experiment: Primary qHTS Assay for Inhibitors of Recombinant Selenoprotein Glutathione Peroxidase 4 (GPX4) (AID 1845192); also: nearly all actives have a fitted effect of over 65% in size
# Sequence of Phospholipid hydroperoxide glutathione peroxidase GPX4 (Homo sapiens) (P36969 whole entry, looked up): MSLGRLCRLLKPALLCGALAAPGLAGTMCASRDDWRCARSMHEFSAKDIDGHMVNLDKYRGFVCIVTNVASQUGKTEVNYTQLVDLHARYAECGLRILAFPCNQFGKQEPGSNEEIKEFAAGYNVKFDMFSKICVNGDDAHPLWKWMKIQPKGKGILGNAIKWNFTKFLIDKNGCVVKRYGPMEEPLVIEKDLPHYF
# In short: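 NADPH consumption followed by fluorescence at 340/450 nm, t=0 and after 15 min at room temperature. Reaction started with cumene hydroperoxide (0.5 mM final) after 30 min compound–GPX4 preincubation; final 200 nM GPX4, 100 nM GR, 1 mM GSH, 0.5 mM NADPH.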
# [6] = target: Cytochrome P450 3A4 (Homo sapiens) (UniProt P08684); experiment: qHTS for inhibitors of CYP3A4 against the NCATS DSHEA and TCM libraries (AID 1919971);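 also: inhibition lowers luminescence from luciferin made by CYP3A4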
# Sequence of Cytochrome P450 3A4 (Homo sapiens) (P08684 whole entry, looked up, canonical isoform): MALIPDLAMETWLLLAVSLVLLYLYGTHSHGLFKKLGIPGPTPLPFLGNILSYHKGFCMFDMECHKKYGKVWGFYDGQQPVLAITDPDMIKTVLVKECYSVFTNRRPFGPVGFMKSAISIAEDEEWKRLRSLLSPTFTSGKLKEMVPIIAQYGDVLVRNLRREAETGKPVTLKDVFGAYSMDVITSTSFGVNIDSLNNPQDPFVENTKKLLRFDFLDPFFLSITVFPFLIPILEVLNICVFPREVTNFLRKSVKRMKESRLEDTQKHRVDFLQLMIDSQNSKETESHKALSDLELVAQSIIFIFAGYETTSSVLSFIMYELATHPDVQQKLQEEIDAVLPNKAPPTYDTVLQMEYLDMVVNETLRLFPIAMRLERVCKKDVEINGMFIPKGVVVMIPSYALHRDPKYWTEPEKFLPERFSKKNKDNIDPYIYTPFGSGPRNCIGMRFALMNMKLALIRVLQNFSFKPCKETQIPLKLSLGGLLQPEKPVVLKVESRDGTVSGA
# In short: (§2)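 Each CYP isoform and its pro-luciferin substrate, at isoform-specific final concentrations, were preincubated 15 min at RT with substances. NADPH regeneration solution (1x) started a 30-45 min reaction, and P450-Glo luminescence was read.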
# [7] = target: Cytochrome P450 2D6 (Homo sapiens) (UniProt P10635); experiment: qHTS for inhibitors of CYP2D6 against the NCATS DSHEA and TCM libraries (AID 1919972)
# In short: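 CYP2D6 enzyme with pro-luciferin substrate in manufacturer buffer (typically 100 mM KPO4), preincubated 15 min RT with substances (most at 19.5 nM upward); NADPH regeneration system (1x) started 30–45 min RT reaction; P450-Glo luminescence read after 30 min; quinidine as intraplate control.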
# [8] = target: Cytochrome P450 2C9 (Homo sapiens) (UniProt P11712); experiment: qHTS for inhibitors of CYP2C9 against the NCATS DSHEA and TCM libraries (AID 1919973);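 also: luminogenic pro-luciferin CYP2C9 substrate turned into luciferin with NADPH regeneration; series mostly up to about 34 µM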
# Sequence of Cytochrome P450 2C9 (Homo sapiens) (P11712 whole entry, looked up): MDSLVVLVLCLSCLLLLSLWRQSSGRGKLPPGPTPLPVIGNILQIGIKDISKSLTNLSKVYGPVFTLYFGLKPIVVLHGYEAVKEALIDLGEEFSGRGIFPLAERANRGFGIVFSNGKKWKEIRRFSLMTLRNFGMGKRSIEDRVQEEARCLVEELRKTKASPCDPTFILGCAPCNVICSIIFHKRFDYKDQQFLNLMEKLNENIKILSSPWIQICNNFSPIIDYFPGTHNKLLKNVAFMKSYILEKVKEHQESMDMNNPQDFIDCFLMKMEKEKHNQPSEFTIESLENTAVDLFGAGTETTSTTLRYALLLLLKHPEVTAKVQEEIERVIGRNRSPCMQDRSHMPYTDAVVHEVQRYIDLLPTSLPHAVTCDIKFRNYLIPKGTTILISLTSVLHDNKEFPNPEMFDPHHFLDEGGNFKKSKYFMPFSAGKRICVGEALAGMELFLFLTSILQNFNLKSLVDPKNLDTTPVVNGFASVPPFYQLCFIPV
# In short: as §2
# [9] = target: Cytochrome P450 2C19 (Homo sapiens) (UniProt P33261); experiment: qHTS for inhibitors of CYP2C19 against the NCATS DSHEA and TCM libraries (AID 1919974);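 also: luminescence from luciferin released by CYP2C19 oxidation of a pro-luciferin substrate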
# Sequence of Cytochrome P450 2C19 (Homo sapiens) (P33261 whole entry, looked up): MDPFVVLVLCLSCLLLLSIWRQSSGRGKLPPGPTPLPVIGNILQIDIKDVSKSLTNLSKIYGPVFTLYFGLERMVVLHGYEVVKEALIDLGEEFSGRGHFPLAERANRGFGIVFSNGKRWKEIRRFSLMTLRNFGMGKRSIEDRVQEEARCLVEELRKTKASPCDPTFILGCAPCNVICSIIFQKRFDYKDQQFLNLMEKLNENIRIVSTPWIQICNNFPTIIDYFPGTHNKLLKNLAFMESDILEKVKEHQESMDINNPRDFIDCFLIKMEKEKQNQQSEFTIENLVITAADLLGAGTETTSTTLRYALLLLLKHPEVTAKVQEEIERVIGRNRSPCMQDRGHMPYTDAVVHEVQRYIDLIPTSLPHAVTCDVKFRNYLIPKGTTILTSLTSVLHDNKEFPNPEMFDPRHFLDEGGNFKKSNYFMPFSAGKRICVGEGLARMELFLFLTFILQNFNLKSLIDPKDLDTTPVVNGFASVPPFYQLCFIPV
# In short: as §2
# [10] = KB-3-1 P-gp reporter qHTS against the NCATS DSHEA and TCM libraries (AID 1919975)
# In short: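 Cell viability by CellTiter-Glo luminescence following ~72 h compound exposure (concentration-response). Uses parental, non-P-gp-overexpressing KB-3-1 line, 500 cells/well in DMEM/10% FBS, attached ~4 h before dosing.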
# [11] = target: Cytochrome P450 1A2 (Homo sapiens) (UniProt P05177); experiment: qHTS for inhibitors of CYPIA2 against the NCATS DSHEA and TCM libraries (AID 1919976); also: series mostly up to about 37 µM
# In short: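 Reaction started with 1x NADPH regeneration solution and run 30-45 min, room temperature, protected from light, after compounds sat 15 min with CYP1A2 and pro-luciferin substrate. P450-Glo detection gave luminescence; furafylline served as control.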
# [12] = qHTS Counterscreen for compound interference against the NCATS DSHEA and TCM libraries (AID 1919978); details: firefly luciferase detection reagent interference, luminescence;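 also: compounds preincubated with 1 µM D-luciferin or buffer before detection reagent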
# In short: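 With 1 uM D-luciferin or phosphate buffer only, compounds at final 19.5 nM–39.8 uM were incubated for 15 min at room temperature. Luciferase detection reagent was then added, and luminescence was measured after a further 30 min at room temperature.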
# [13] = Dual reporter qHTS for agonist of Pregnane X Receptor (hPXR) against the NCATS DSHEA and TCM libraries: Fluorescence readout (AID 1920058)
# In short: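 Viability readout (CellTiter-Fluor, 405/540 nm, 1 h) from agonist-mode PXR dual reporter in hPXR-Luc HepG2 cells. Substances ~24 h, 37 °C, 5% CO2; rifampicin reference, tetraoctyl ammonium bromide cytotoxic control.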
# [14] = target: Nuclear receptor subfamily 1 group I member 2 (Homo sapiens) (UniProt O75469); experiment: Dual reporter qHTS for agonist of Pregnane X Receptor (hPXR) against the NCATS DSHEA and TCM libraries: Luminescence readout (AID 1920059)
# Sequence of Nuclear receptor subfamily 1 group I member 2 (Homo sapiens) (O75469 whole entry, looked up): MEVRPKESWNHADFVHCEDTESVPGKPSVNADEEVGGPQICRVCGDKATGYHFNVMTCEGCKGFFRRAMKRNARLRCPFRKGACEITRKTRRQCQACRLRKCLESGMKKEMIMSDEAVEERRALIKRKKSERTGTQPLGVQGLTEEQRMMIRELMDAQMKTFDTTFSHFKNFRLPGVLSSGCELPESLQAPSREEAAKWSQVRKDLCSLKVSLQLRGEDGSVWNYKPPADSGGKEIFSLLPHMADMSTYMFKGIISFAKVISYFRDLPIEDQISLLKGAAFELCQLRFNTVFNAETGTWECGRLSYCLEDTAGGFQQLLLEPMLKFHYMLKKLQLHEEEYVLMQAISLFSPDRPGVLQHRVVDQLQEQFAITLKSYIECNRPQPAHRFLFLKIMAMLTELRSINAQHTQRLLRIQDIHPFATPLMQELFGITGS
# In short: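 Luminescent PXR reporter read (ONE-Glo) after a CellTiter-Fluor viability read, following 24 h, 37C treatment of HepG2 cells stably carrying hPXR-Luc.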
# [15] = target: Nuclear receptor subfamily 1 group I member 2 (Homo sapiens) (UniProt O75469); experiment: Dual reporter qHTS for antagonist of Pregnane X Receptor (hPXR) against the NCATS DSHEA and TCM libraries: Luminescence Readout (AID 1920060);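 also: HepG2 cells carrying hPXR luciferase reporter stimulated with rifampicin at 2 µM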
# In short: (§3)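 Antagonist mode: rifampicin 2 uM final co-added with compounds to hPXR-LucHepG2 cells for 24 h at 37C. Viability by CellTiter-Fluor, Ex/Em 405/540 nm, 1 h; reporter by ONE-Glo luminescence.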
# [16] = Dual reporter qHTS for antagonist of Pregnane X Receptor (hPXR) against the NCATS DSHEA and TCM libraries: Fluorescence Readout (AID 1920061)
# In short: as §3
# [17] = qHTS drug screen for cell cycle checkpoint inhibitors in PARPi-resistant BRCA-mutant ovarian cancer cell lines. (AID 1963452; calls by dose curve); details: PEO1/OlaR viability, CellTiter-Glo luminescence, 96 h, stronger effect = lower value
# In short: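 PEO1, PEO4 and PEO1/OlaR ovarian cancer cells, 600 per well, exposed 96 h at 37C to a dilution series. Viability read by CellTiter-Glo luminescence, normalized to DMSO and empty wells; activity summarized as Z-AUC.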
# [18] = target: Rap guanine nucleotide exchange factor 3 (Homo sapiens) (UniProt O95398); experiment: Confirmatory qHTS for antagonist of cAMP-regulated guanine nucleotide exchange factor 3 (EPAC1) (AID 1645880); also: potency is read from the fitted curve at half-maximal effect; nearly all actives have a fitted effect of over 55% in size
# Sequence of Rap guanine nucleotide exchange factor 3 (Homo sapiens) (O95398 whole entry, looked up): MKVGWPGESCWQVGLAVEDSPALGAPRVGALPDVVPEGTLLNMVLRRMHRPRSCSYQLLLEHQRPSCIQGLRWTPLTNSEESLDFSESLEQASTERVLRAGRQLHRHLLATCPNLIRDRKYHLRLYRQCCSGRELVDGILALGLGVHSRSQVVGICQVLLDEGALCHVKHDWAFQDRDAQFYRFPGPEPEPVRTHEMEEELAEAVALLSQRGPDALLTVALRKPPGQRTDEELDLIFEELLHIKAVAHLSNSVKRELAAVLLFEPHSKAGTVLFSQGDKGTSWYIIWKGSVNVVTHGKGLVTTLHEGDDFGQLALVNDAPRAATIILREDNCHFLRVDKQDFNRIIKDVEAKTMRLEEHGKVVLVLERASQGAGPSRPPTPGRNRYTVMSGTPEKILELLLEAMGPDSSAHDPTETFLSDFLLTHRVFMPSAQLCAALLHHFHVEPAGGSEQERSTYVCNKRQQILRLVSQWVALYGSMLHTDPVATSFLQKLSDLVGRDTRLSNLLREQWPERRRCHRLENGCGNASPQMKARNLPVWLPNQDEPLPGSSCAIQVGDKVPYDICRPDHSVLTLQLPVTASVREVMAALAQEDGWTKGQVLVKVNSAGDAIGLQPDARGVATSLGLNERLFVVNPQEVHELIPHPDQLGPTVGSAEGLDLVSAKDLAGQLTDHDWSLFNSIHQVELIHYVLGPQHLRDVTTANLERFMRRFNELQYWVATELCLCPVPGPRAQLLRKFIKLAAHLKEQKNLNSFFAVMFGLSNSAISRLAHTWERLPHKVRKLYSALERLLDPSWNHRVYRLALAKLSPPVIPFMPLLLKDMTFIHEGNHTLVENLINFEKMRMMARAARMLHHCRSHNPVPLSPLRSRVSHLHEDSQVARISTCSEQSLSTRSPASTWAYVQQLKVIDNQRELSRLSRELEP
# In short: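 Released BODIPY-GDP fluoresces less than Rap1-bound BODIPY-GDP; the signal is followed at 480/540 nm at 5-min intervals over 30 min, after 5 min at room temperature. Reactions contain 100 nM EPAC1, 250 nM RAP1B-BODIPY-GDP and 50 uM GDP; results are normalized to ATA and DMSO.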
# [19] = target: Rap guanine nucleotide exchange factor 3 (Homo sapiens) (UniProt O95398); experiment: Confirmatory qHTS for agonist of cAMP-regulated guanine nucleotide exchange factor 3 (EPAC1) (AID 1645881);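 also: EPAC1 catalysed release of BODIPY-GDP from Rap1B seen as fluorescence loss; nearly all actives have a fitted effect of over 75% in size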
# [20] = target: Rap guanine nucleotide exchange factor 4 (Homo sapiens) (UniProt Q8WZA2); experiment: Confirmatory qHTS for agonist of cAMP-regulated guanine nucleotide exchange factor 4 (EPAC2) (AID 1645884);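 also: nucleotide exchange releases bodipy-GDP from Rap1 and this lowers its fluorescence; nearly all actives have a fitted effect of over 65% in size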
# Sequence of Rap guanine nucleotide exchange factor 4 (Homo sapiens) (Q8WZA2 whole entry, looked up): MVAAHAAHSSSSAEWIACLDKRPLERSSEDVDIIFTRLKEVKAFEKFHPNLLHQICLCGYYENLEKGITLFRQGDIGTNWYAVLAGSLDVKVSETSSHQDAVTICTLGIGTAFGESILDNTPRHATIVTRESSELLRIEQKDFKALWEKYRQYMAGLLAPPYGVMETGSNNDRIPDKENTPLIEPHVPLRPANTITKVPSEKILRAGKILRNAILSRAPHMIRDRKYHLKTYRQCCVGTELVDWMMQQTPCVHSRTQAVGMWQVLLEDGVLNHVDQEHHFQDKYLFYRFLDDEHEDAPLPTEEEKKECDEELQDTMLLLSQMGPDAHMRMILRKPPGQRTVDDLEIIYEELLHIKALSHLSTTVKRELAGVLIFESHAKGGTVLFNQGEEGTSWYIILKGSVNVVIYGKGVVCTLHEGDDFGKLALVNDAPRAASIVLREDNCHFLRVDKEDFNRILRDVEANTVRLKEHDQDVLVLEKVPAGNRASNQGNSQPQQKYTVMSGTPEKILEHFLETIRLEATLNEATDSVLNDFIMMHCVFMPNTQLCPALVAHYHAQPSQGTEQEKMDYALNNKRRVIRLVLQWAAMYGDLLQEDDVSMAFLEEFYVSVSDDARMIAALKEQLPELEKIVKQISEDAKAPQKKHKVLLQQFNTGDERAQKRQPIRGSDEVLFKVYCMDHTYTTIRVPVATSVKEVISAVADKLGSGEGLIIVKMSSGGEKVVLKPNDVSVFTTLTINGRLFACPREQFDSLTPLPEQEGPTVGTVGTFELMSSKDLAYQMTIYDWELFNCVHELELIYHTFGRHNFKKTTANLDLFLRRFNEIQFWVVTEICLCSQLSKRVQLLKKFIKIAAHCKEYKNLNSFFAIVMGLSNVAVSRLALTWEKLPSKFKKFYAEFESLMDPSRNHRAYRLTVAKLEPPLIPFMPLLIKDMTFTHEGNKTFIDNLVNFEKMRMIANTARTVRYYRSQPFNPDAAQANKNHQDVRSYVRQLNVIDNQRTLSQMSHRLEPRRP
# [21] = target: Rap guanine nucleotide exchange factor 4 (Homo sapiens) (UniProt Q8WZA2); experiment: Confirmatory qHTS for antagonist of cAMP-regulated guanine nucleotide exchange factor 4 (EPAC2) (AID 1645885); also: nearly all actives have a fitted effect of over 25% in size
# [22] = target: Rap guanine nucleotide exchange factor 3 (Homo sapiens) (UniProt O95398); experiment: Counterscreen qHTS for antagonist of cAMP-regulated guanine nucleotide exchange factor 3 (EPAC1) (AID 1645888)
# In short: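 Rap1B-BODIPY-GDP 250 nM + GDP 50 uM; cpds 7-pt, final 9.74 nM–152 uM (activator mode) or from 7.32 nM upwards (inhibitor mode); RT; FI 480/540 nm at 5 and 30 min, then ± cAMP, reread.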
# [23] = target: Cytochrome P450 2C9 (Homo sapiens) (UniProt P11712); experiment: Cytochrome P450 family 2 subfamily C member 9 (CYP2C9) small molecule antagonists: luciferase biochemical (cell-free) qHTS assay (AID 1645842; active = well fitted curve in the direction sought with a large enough effect in the repeat runs; an effect the other way counts as inactive or inconclusive; also: nearly all actives have a fitted effect of over 55% in size; also: potency is read from the fitted curve at half-maximal effect)
# In short: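 P450-Glo CYP2C9 system: proluciferin substrate with enzyme in mix containing 0.4% BSA, 10 min at room temperature, then NADPH regeneration solution added and incubated 1 h at 37C. Detection reagent stopped reaction; luminescence read after 20 min as RLU.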
# [24] = qHTS for Inhibitors of the vitamin D receptor (VDR): Hit Validation using a Texas Red Assay (AID 602201); details: VDR coregulator binding, Texas Red fluorescence polarization; agonist-bound VDR ligand-binding domain; also: potency is read from the fitted curve at half-maximal effect
# In short: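 After a 2-hour room-temperature incubation, polarization of Texas-Red emission was read (Ex 595 nm/Em 615 nm). Final mix contained 7 nM Texas Red, 1.5 uM VDR-LBD and LG19078.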
# [25] = target: Cytochrome P450 3A4 (Homo sapiens) (UniProt P08684); experiment: Cytochrome P450 family 3 subfamily A member 4 (CYP3A4) small molecule antagonists: luciferase qHTS assay (AID 1645841; active = well fitted curve in the direction sought with a large enough effect in the repeat runs; an effect the other way counts as inactive or inconclusive; also: nearly all actives have a fitted effect of over 45% in size)
# In short: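 Luminescent CYP3A4 activity readout: compounds plus enzyme-substrate mix 10 min at room temperature, reaction started with NADPH regenerating system for 1 h, stopped with detection reagent, read after 20 min. Ketoconazole served as control.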
# [26] = qHTS Assay for Identifying Gametocytocidal Compounds (AID 743244);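 also: actives lower the fluorescent signal which means gametocytes are killed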; details: P. falciparum 3D7 stage III-V gametocytes, alamarBlue, 72 h; max response: stronger effect = lower value
# In short: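 Stage III-V P. falciparum 3D7 gametocytes, 20,000 per well, were exposed to compounds for 72 h at 37C, 5% CO2. AlamarBlue was then added for 24 h and viability was read as fluorescence at Ex 525/Em 598 nm.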
# [27] = target: N-terminal Xaa-Pro-Lys N-methyltransferase 1 (Homo sapiens) (UniProt Q9BV86); experiment: Confirmatory qHTS for Inhibitors of N-terminal methyltransferase 1 (NTMT1): MTaseGlo Assay (AID 1645874);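 also: luminescence from SAH made as NTMT1 methylates SPKRIA peptide using SAM; series mostly up to about 100 µM; nearly all actives have a fitted effect of over 65% in size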
# Sequence of N-terminal Xaa-Pro-Lys N-methyltransferase 1 (Homo sapiens) (Q9BV86 whole entry, looked up): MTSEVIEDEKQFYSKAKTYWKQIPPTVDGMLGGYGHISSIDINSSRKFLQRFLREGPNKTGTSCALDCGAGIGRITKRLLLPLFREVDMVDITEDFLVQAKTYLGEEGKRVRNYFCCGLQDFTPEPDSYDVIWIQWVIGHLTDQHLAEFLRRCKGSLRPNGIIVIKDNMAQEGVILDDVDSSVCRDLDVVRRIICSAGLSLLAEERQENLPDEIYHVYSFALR
# In short: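 SPKRIA peptide at 1 uM was methylated by 125 nM NTMT1 using 100 uM SAM over 30 min at room temperature, following a 15 min compound preincubation. Product SAH was detected luminescently.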
smiles,measurement,setting,value
OCC=Cc1ccccc1,Potency,[1],inactive
same,outcome,[2],inactive
same,outcome,[3],inactive
same,Potency,[4],inactive
same,Potency,[5],inactive
same,outcome,[6],inactive
same,outcome,[7],inactive
same,outcome,[8],inactive
same,outcome,[9],inactive
same,outcome,[10],inactive
same,outcome,[11],inactive
same,max response,[12],2.25% (inactive)
same,outcome,[13],inactive
same,outcome,[14],inactive
same,outcome,[15],inactive
same,outcome,[16],inactive
CCn1c(N)c(C(=O)NC)c(=O)c2ccc(C#C[C@@](C)(O)COC)nc21,Potency,[1],inactive
same,Potency,[4],inactive
same,Potency,[5],inactive
same,Z-AUC,[17],-0.226 (inactive)
same,Z-AUC,[17]; measured here: PEO1 parental Z-AUC,-0.662
same,Z-AUC,[17]; measured here: PEO4 Z-AUC,0.0317
NCCNc1ccc(NCCN)c2c1C(=O)c1ccncc1C2=O,Potency,[1],2.68 µM (active)
same,Potency,[4],inactive
same,Potency,[5],inactive
Cc1cc(Cl)ccc1NC(=O)Cn1nc(C)c2c(C)n(-c3ccccc3)nc2c1=O,Potency,[1],inactive
same,Potency,[18],84.9 µM (active)
same,Potency,[19],inactive
same,Potency,[20],inactive
same,Potency,[21],inactive
same,Potency,[22],inactive
CC(C)[C@H](N)C(=O)O,Potency,[1],inactive
same,Potency,[4],inactive
same,Potency,[5],inactive
CCOC(=O)c1cc(S(=O)(=O)N2CCN(c3cc(Cl)ccc3C)CC2)[nH]n1,Potency,[23],1.2 µM (active)
Cc1ccnc(NC(c2cc(C)ccc2O)c2ccc3cccnc3c2O)c1 (stereo unspecified),Potency,[24],28.2 µM (active)
same,Potency,[1],inactive
same,Potency,[23],23.9 µM (active)
Cc1nc2c(-c3ccccc3)c(C)[nH]n2c(=O)c1Cc1ccc(Br)cc1,Potency,[25],inactive
CC[C@H]1OC(=O)[C@H](C)[C@@H](O[C@H]2C[C@@](C)(OC)[C@@H](O)[C@H](C)O2)[C@H](C)[C@@H](O[C@@H]2O[C@H](C)C[C@H](N(C)C)[C@H]2O)[C@](C)(OC)C[C@@H](C)C(=O)[C@H](C)[C@@H](O)[C@]1(C)O,max response,[26],-5.34% (inactive)
same,Potency,[1],inactive
same,Potency,[23],inactive
same,Potency,[4],inactive
same,Potency,[5],inactive
COc1ccc(NC(=O)CSc2ncc(-c3ccc(Cl)cc3)[nH]2)cc1OC,Potency,[23],0.849 µM (active)
COc1ccccc1NC(=O)CSc1oc(-c2cccs2)nc1S(=O)(=O)c1ccc(Br)cc1,Potency,[23],0.425 µM (active)
Cc1ccc(/C=C2\C(=O)C3(C)CCC2C3(C)C)cc1 (stereo unspecified),Potency,[1],inactive
same,Potency,[23],8.49 µM (active)
same,Potency,[4],inactive
same,Potency,[5],inactive
NC(=O)C(c1ccccc1)(c1ccccc1)[C@H]1CCN(CCc2ccc3c(c2)CCO3)C1,Potency,[23],8.49 µM (active)
COCCOc1nc(N)c2[nH]c(=O)n(Cc3ccc(C(=O)O)cc3)c2n1,Potency,[23],inactive
CCOc1ccc(-c2nonc2NC(=O)c2oc3c(C)c(C)ccc3c2C)cc1OCC,Potency,[23],0.379 µM (active)
COCCCNC(=O)CSc1c2c(nc3ccc(Cl)cc13)CCCC2,Potency,[27],inactive
COc1ccc(NC(=O)CSc2nc(-c3cccs3)cc(C(F)(F)F)n2)cc1OC,Potency,[23],inactive
CC1=C(C(=O)Nc2nnc(C(F)(F)F)s2)C(c2ccccc2Cl)N=C(Nc2nc3ccccc3o2)N1 (stereo unspecified),Potency,[23],10.7 µM (active)
